Bioassay records (PubChem)
RT RNaseH block – HIV-1 RT RNase H inhibitors, primary screen, biochemical, fluorescence. AID 565, 2006. Gag-Pol polyprotein (Human immunodeficiency virus type 1 group M subtype B (isolate …. RT-RNase H RNA/DNA duplex cleavage. 65,000 tested, 1.9% active. inhibition, % at 10 µM; in the data active means inhibition above about 50%
RmlC RmlD mix – RmlC and RmlD coupled enzyme inhibitors, primary screen, biochemical, 384-well, compound mixtures, retest. RmlC/RmlD coupled enzyme inhibition, 384-well mixture HTS. inhibition, % at 5.5 µM. 110,000 tested, 0.39% active; in the data active means inhibition above about 30%, passing the limit was not always enough
RmlCD artifact – counter-screen for RmlC/RmlD inhibitors: fluorescence artifact, dose response, artefact control, biochemical. shares compounds with RmlC RmlD mix. RmlC/RmlD assay fluorescence artifact counter-screen. calls only. 360 tested, 96% active; call rule not given here;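 further: compound alone with no enzyme and no substrates present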
* = called active by the depositor; i = inactive; x = no result shown; + = active, no number. Shown is part of a subset that was picked to be rich in hits.

SMILES	RT RNaseH block	RmlC RmlD mix	RmlCD artifact
CN(C)c1c2ccccc2nc2c(F)c(F)c(F)c(F)c12	x	x	+
CCCCCCCCCCC[C@@H](C[C@@H]1OC(=O)[C@H]1CCCCCC)OC(=O)[C@H](CC(C)C)NC=O	x	-10	x
CCOC(=O)c1c(-c2ccco2)csc1NC(=O)CSc1nnc(N)s1	x	-10	x
O=C(c1ccccc1)N1CCCCC(S(=O)(=O)c2ccc3ccccc3c2)C1=O (stereo not drawn)	x	-9	x
Cc1cccc(-c2nnc3n2N=C(c2ccc(Br)cc2)CS3)c1	40	7	x
Cc1cc2c(ncn2Cc2ccccc2)c([N+](=O)[O-])c1C	x	5	x
CCCSc1nc2c(c(=O)[nH]c(=O)n2C)n1Cc1ccc(C)cc1	5	19	x
O=c1cc(C(F)(F)F)c2sc(N3CCCCC3)nc2[nH]1	0	65*	+
COc1ccc2cc3cc(C(=O)NCC4CCCO4)oc3nc2c1 (stereo not drawn)	-19	105*	+
COc1ccc(-c2oc3ncn4nc(Cc5ccccc5)nc4c3c2-c2ccc(OC)cc2)cc1	26	84	x
O=C(CSc1nc2ccccc2s1)Nc1nccs1	x	14	x
O=C(c1cc(-c2ccco2)on1)N1CCN(c2ccccc2)CC1	-6	-13	x
CC(C)(C)N1C(=O)Cc2c1nc(N)c1c(N)nc(N3CCCCC3CO)c(C#N)c21 (stereo not drawn)	-19	35*	+
COc1cc(NC(=O)c2cccs2)c(C(=O)OCC(=O)NCc2ccccc2)cc1OC	x	45*	+
O=c1c2cc(N3CCOCC3)ccc2[nH]c(=S)n1Cc1ccc(Cl)cc1	x	-21	x
Cn1cc(C(=O)c2ccc(Cl)cc2Cl)cc1C(=O)N/N=C(\N)COc1cccc(C(F)(F)F)c1	x	-3	x
Cc1ccc(-c2cn3cccnc3n2)cc1NC(=O)c1ccc(Br)o1	-8	70*	+
CCCn1c(=N)c(C(=O)NC2CCCC2)cc2c(=O)n3cccc(C)c3nc21	x	43*	+
CCC1CCCCN1S(=O)(=O)c1ccc(C(=O)Nc2nnc(-c3cccs3)o2)cc1 (stereo not drawn)	32	x	x
NC(=O)c1cc[n+](CC2=C(C(=O)O)N3C(=O)[C@@H](NC(=O)C(c4ccccc4)S(=O)(=O)[O-])[C@H]3SC2)cc1 (stereo partly drawn)	x	-6	x
CCCC[C@@H]1CNC(=O)C(=O)N1CCc1cccc2ccccc12	x	1	x
Oc1ccccc1/C=N/c1c(-c2ccco2)nc2ccccn12	-24	39*	+
Cc1oc2c(CN3CCOCC3)c(O)ccc2c(=O)c1-c1ccccc1	1	39*	+
c1ccc(Cn2nnc3c(N4CCCC4)ncnc32)cc1	-15	-9	x
CCOC(=O)c1cnc(SCC(=O)Nc2cc(OC)cc(OC)c2)nc1N	-3	7	x
SMILES	RT RNaseH block	RmlC RmlD mix	RmlCD artifact
Cn1cc(Cl)c(C(=O)OCC(=O)Nc2nc(-c3ccc(Br)cc3)cs2)n1	x	-3	x
Nc1[nH]c(=O)ncc1F	x	-7	x
COc1cccc(/C=N/n2c(N)c(S(=O)(=O)c3cccs3)c3nc4ccccc4nc32)c1OC	x	-28	x
COC(=O)c1ccc(Oc2c(C)oc3c(CN4CCN(C)CC4)c(O)ccc3c2=O)cc1	4	40*	+
CCN1C(=O)c2cccc3c(NC(=O)c4ccc(OC)c(OC)c4)ccc1c23	x	-11	x
C=CCNC(=S)NNC(=O)COc1cccc(Cl)c1	x	5	x
N#CC1=C(N)SC(N)=C(C#N)C1Cc1ccccc1	35	-9	x
C=C(C)C(=O)N1CC2(CC(c3cccc(NC(=O)CC)c3)=NO2)C[C@H]1C(N)=O (stereo partly drawn)	x	-11	x
COC(=O)C1=CN(CCCN2CCCC2=O)C=C(C(=O)OC)C1c1ccccc1C(F)(F)F	-3	68*	+
O=C(CCCn1c(=O)[nH]c2ccccc2c1=O)N1CCN(c2ccccn2)CC1	-10	x	x
CSc1nc2c(c(=O)[nH]1)C(c1cccs1)C1=C(CCCC1=O)N2 (stereo not drawn)	17	9	x
CCC(=O)NS(=O)(=O)c1ccc(-c2c(-c3ccccc3)noc2C)cc1	x	-3	x
CCOC(=O)c1ccc(-c2ccc(CO)o2)cc1	x	62*	+
CC1(C)CCCN(C(=O)c2coc(=O)c(Br)c2)C1	20	54*	+
COc1ccc(/C=N/NC(N)=S)cc1OC(=O)c1cccc2ccccc12	x	-1	x
COc1ccc2c3c(c(=O)oc2c1OCC(N)=O)CCCC3	-15	32*	+
Cc1cc2oc3cc(NCCC4CCCN4C)ccc3c(=O)c2cc1C (stereo not drawn)	x	68*	+
Cc1ccc2nc3c(cc(C#N)c(=O)n3CC3CCCO3)c(=O)n2c1 (stereo not drawn)	-12	105*	+
CC(C)CCNC(=O)c1onc(CSc2ccccn2)c1C(=O)NCCC(C)C	x	-15	x
CCc1nnc(NC(=O)C2Cc3ccccc3CN2S(=O)(=O)c2ccc(C)cc2)s1 (stereo not drawn)	x	-12	x
CCC(=O)Nc1c(OC(=O)CC)ccc2c(C)cc(=O)oc12	-9	+	+
CCOC(=O)N1CCC(NC(=O)CCc2nc(-c3ccc(C)cc3)no2)CC1	-4	-12	x
CCC1CCc2c(sc(N)c2C(N)=O)C1 (stereo not drawn)	x	5	x
COc1ccc(C2SCC(=O)Nc3c2c(C)nn3-c2ccccc2)cc1 (stereo not drawn)	x	13	x
Nc1nnnn1/N=C/c1ccc(O)cc1	x	9	x
SMILES	RT RNaseH block	RmlC RmlD mix	RmlCD artifact
Cc1cccn2c(=O)c3cc(C(=O)NCCc4ccccc4)c(=N)n(CCCn4ccnc4)c3nc12	x	38*	+
COc1ccc(-c2oc3ncn4nc(COc5ccccc5)nc4c3c2-c2ccc(OC)cc2)cc1	36	117*	+
CC(OC(=O)c1ccccc1NCc1ccco1)C(=O)Nc1ncc(Cl)cc1Cl (stereo not drawn)	-18	-35	x
CC1CC(C)CN(C(=O)c2ccc3c(=O)n(Cc4ccc5c(c4)OCO5)c(=S)[nH]c3c2)C1 (stereo not drawn)	x	-10	x
CCOc1ccccc1-c1nn2c(Cc3ccccc3)nnc2s1	-39	-5	x
CNC(=O)/C(C#N)=c1\s/c(=C/C(=O)OC)c(=O)n1-c1ccccc1	x	-3	x
O=C(NCc1cccc(Br)c1)c1cc(-c2ccccc2)nn1CC1CC(c2cccc([N+](=O)[O-])c2)=NO1 (stereo not drawn)	x	-15	x
COc1ccc(C2OC34CCCCC3C(C#N)(C#N)C2(C#N)C(=N)O4)cc1 (stereo not drawn)	x	64*	+
COc1ccc(-c2nnc3sc(C4CCCCC4)nn23)cc1OC	-1	-6	x
COc1cccc(/C=N/NC(=O)c2cc3c(OC)cccc3[nH]2)c1O	x	x	+
O=c1c(-c2ccc(O)cc2O)coc2cc(O)cc(O)c12	x	3	x
COC(=O)/C(=C/Nc1cccc2ccccc12)[N+](=O)[O-]	x	158*	+
CCOC(=O)c1cc2cc3ccccc3cc2[nH]1	x	125*	+
Cc1nn(C(C)C(=O)NNC(=S)Nc2ccc(Cl)cc2)c(C)c1[N+](=O)[O-] (stereo not drawn)	x	-15	x
CN1CCN(C(=O)C2=C[C@H](c3ccccc3)C[C@H](OCc3ccc(CO)cc3)O2)CC1	x	-3	x
COCCCn1c(=N)c(C(=O)NC2CCCCC2)cc2c(=O)n3ccccc3nc21	x	49*	+
COCCCn1c(=O)/c(=C\c2ccc(OC(F)F)c(OC)c2)s/c1=C(/C#N)C(=O)NCCOC	x	x	i
CC(C)CN1CCC(=O)N(CCSc2ccc(Br)cc2)CC1	x	-7	x
CC(=O)c1cccc(NC(=S)NC(=O)CC(C)(C)C)c1	x	25	x
Cc1noc(C)c1S(=O)(=O)Nc1ccc(O)c2c(=O)cc(-c3ccccc3Cl)oc12	x	7	x
CC1(C)CC(=O)c2sc(N3CCCCC3)nc2C1	-1	-5	x
